These results are taken from the supplement of paper PMC12024529.

The test concerns HEK293 WT BDD-FVIII-Gluc. Description: secreted FVIII-Gluc luciferase Z-score vs DMSO control; higher = more FVIII-Gluc secretion. The note with it: 5 µM. As to the method:
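Natural plant-compound library (480 compounds, ST catalogue IDs) screened on HEK293 cells stably expressing WT BDD-FVIII-Gaussia luciferase fusion at 5 µM. Secreted Gluc activity in the medium is given as a Z-score relative to DMSO controls.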
Take `COc1cc([C@@H]2c3cc4c(cc3[C@H](O)[C@H]3COC(=O)[C@H]23)OCO4)cc(OC)c1OC`: the “secreted FVIII-Gluc luciferase Z-score” value was -3.94.
As for `COc1ccc2c(c1OC)CN1CCc3cc4c(cc3C1C2)OCO4` (stereo not given), the figure is 0.658; as for `CC(C)[C@@]1(NC(=O)[C@@H]2C[C@@H]3c4cccc5[nH]cc(c45)C[C@H]3N(C)C2)O[C@@]2(O)[C@@H]3CCCN3C(=O)[C@H](Cc3ccccc3)N2C1=O`, -0.176; as for `C=C(C)[C@H]1Cc2c(ccc3c2O[C@@H]2COc4cc(OC)c(OC)cc4[C@@H]2C3=O)O1`, -5.82.
As for `CCC12CCCN3CCC4(c5ccc(OC)c(O)c5N(C(C)=O)C4CC1)C32` (stereo not given), the figure is 0.655; as for `Cc1cc2c(C(C)C)c(O)c(O)c(C=O)c2c(O)c1-c1c(C)cc2c(C(C)C)c(O)c(O)c(C=O)c2c1O`, 1.13.
In the case of `COc1ccc2c(c1O)-c1c(OC)c(OC)cc3c1C(C2)N(C)CC3` (stereo not given) it was 0.615; in that of `CN1[C@@H]2CC[C@H]1CC(OC(=O)C(CO)c1ccccc1)C2` (stereo not given in full), -0.395; in that of `CC1=CC(=O)C2=C(C)C[C@H](O)[C@H]3[C@H](C)C(=O)O[C@@H]3C12` (stereo not given in full), -0.726.
Turning to `CC1=NCCc2c1[nH]c1cc(O)ccc21`, the “secreted FVIII-Gluc luciferase Z-score” value is -0.262.
In the case of `C=C1C/C(=C/C)C(=O)O[C@@H]2CCN3CC=C(COC(=O)[C@]1(C)O)[C@H]23`, the “secreted FVIII-Gluc luciferase Z-score” value turned out to be 0.649.
As for `COc1ccc(CC2NCC(O)C2OC(C)=O)cc1` (stereo not given), the figure is -4.62.
As for `CC[C@@H](CO)NC(=O)[C@@H]1C=C2c3cccc4[nH]cc(c34)C[C@H]2N(C)C1`, the figure is 0.791; as for `CNC(=O)Oc1ccc2c(c1)C1(C)CCN(C)C1N2C` (stereo not given), 0.602; as for `Cc1nccc2c1[nH]c1ccccc12`, -0.617.
In the case of `CC(C)C1(NC(=O)[C@@H]2C=C3c4cccc5[nH]cc(c45)C[C@H]3N(C)C2)O[C@@]2(O)[C@@H]3CCCN3C(=O)[C@H](Cc3ccccc3)N2C1=O` (stereo not given in full) it was 1.35; in that of `OC[C@@H]1CCCN2CCCC[C@H]12`, -0.141; in that of `C[C@H]1C(=O)O[C@H]2CCN3CC=C(COC(=O)[C@](C)(O)[C@@]1(C)O)C23` (stereo not given in full), 0.0827.
As to `CC(=O)c1c(O)c(C)c(O)c(Cc2c(O)c3c(c(C(=O)/C=C/c4ccccc4)c2O)OC(C)(C)C=C3)c1O`, the “secreted FVIII-Gluc luciferase Z-score” value was -1.16.
As for `C/C=C/c1ccc2c(c1)OCO2`, the figure is 0.131; as for `COc1cc2c(cc1O)CCNC2C` (stereo not given), 0.0191; as for `C=C[C@H]1CN2CCC1C[C@@H]2C(O)c1ccnc2ccccc12` (stereo not given in full), 0.484.
In the case of `C=C[C@H]1CN2CCC1CC2c1[nH]c2ccccc2c1CCO` (stereo not given in full) it was 0.502; in that of `CN1C[C@H](C(=O)N[C@]2(C)O[C@@]3(O)[C@@H]4CCCN4C(=O)[C@H](Cc4ccccc4)N3C2=O)C[C@@H]2c3cccc4[nH]cc(c34)C[C@H]21`, 0.0715; in that of `COC(C)C(O)(C(=O)OC1=CCN2CC[C@H](O)[C@@H]12)C(C)C` (stereo not given in full), -0.914.
In the case of `CC(C)(C)[C@]1(O)C[C@@H]2OC(=O)C[C@@]23C(=O)O[C@@H]2OC(=O)[C@H](O)[C@]213` it was -0.32.
In the case of `C[C@]1(C(=O)O)CCC[C@]2(C)c3cc(O)ccc3CC[C@@H]12`, the “secreted FVIII-Gluc luciferase Z-score” value is -1.23.
As for `OC1COC(NC2OCC(O)C(O)C2O)C(O)C1O` (stereo not given), the figure is 0.00225; as for `COc1cc2c(cc1OC)-c1c(OC)c(OC)c(CO)c3c1C(C2)N(C)CC3` (stereo not given), -0.0378.
In the case of `COc1cc2c(cc1OC)-c1c(O)c(OC)cc3c1[C@H](C2)N(C)CC3` it was 0.65.
For `CC1CC[C@@]2(OC1)O[C@H]1[C@@H](O)[C@H]3[C@@H]4CC[C@H]5C[C@@H](O[C@@H]6O[C@H](CO)[C@H](O[C@@H]7O[C@H](CO)[C@@H](O)[C@H](O[C@@H]8OC[C@@H](O)[C@H](O)[C@H]8O)[C@H]7O[C@@H]7O[C@H](CO)[C@@H](O)[C@H](O[C@@H]8O[C@H](CO)[C@@H](O)[C@H](O)[C@H]8O)[C@H]7O)[C@H](O)[C@H]6O)[C@H](O)C[C@]5(C)[C@H]4CC[C@]3(C)[C@H]1[C@@H]2C` (stereo not given in full), the “secreted FVIII-Gluc luciferase Z-score” value came out at 0.427.
For `CC1CC[C@@]2(NC1)O[C@H]1C[C@H]3[C@@H]4CC=C5C[C@@H](O)CC[C@]5(C)[C@H]4CC[C@]3(C)[C@H]1[C@@H]2C` (stereo not given in full), the “secreted FVIII-Gluc luciferase Z-score” value is -1.02.
For `CN(C)[C@@H]1C(=O)C(C(N)=O)=C(O)[C@@]2(O)C(=O)C3=C(O)c4c(O)cccc4[C@@](C)(O)[C@H]3[C@H](O)[C@@H]12`, the “secreted FVIII-Gluc luciferase Z-score” value came out at 0.919.
As for `CC1(C)S[C@@H]2[C@H](N)C(=O)N2[C@H]1C(=O)O`, the figure is -1.19.
In the case of `C/C=C1/CN2CC[C@]34C(=C(C=O)[C@H]1C[C@H]23)Nc1ccccc14` it was 0.372.
In the case of `CCC1CN2CCC1CC2C(O)c1ccnc2ccccc12` (stereo not given) it was 0.33; in that of `COc1cc2c(cc1O)-c1c(O)c(OC)cc3c1[C@H](C2)N(C)CC3`, 0.6.
`C=C[C@H]1CN2CCC1C[C@@H]2[C@@H](O)c1ccnc2ccccc12` (stereo not given in full): the “secreted FVIII-Gluc luciferase Z-score” value is -0.283.
In the case of `COc1ccc2c(c1)[nH]c1c(C)nccc12` it was -2.87.
As for `C[C@H]1CCC/C=C/C2C[C@H](O)C[C@H]2[C@H](O)/C=C/C(=O)O1` (stereo not given in full), the figure is -4.99.
